Experimental data: ChEMBL document CHEMBL2218924, “A broad activity screen in support of a chemogenomic map for kinase signalling research and drug discovery” (Biochem J, 2013)

How the values were obtained:
[1] = biological target: Calcium/calmodulin-dependent protein kinase type 1 (Homo sapiens) (UniProt Q14012); details: at 1 µM
[2] = biological target: Calcium/calmodulin-dependent protein kinase type 1 (Homo sapiens) (UniProt Q14012); details: at 10 µM
[3] = biological target: Calcium/calmodulin-dependent protein kinase type II subunit beta (Homo sapiens) (UniProt Q13554); details: at 1 µM
[4] = biological target: Calcium/calmodulin-dependent protein kinase type II subunit beta (Homo sapiens) (UniProt Q13554); details: at 10 µM
[5] = biological target: Calcium/calmodulin-dependent protein kinase type II subunit gamma (Homo sapiens) (UniProt Q13555); details: at 1 µM
[6] = biological target: Calcium/calmodulin-dependent protein kinase type II subunit gamma (Homo sapiens) (UniProt Q13555); details: at 10 µM
[7] = biological target: Calcium/calmodulin-dependent protein kinase type II subunit delta (Homo sapiens) (UniProt Q13557); details: at 1 µM
[8] = biological target: Calcium/calmodulin-dependent protein kinase type II subunit delta (Homo sapiens) (UniProt Q13557); details: at 10 µM
[9] = biological target: T1, Calcium/calmodulin-dependent protein kinase type IV (Homo sapiens) (UniProt Q16566); details: at 1 µM
T1 sequence (whole entry): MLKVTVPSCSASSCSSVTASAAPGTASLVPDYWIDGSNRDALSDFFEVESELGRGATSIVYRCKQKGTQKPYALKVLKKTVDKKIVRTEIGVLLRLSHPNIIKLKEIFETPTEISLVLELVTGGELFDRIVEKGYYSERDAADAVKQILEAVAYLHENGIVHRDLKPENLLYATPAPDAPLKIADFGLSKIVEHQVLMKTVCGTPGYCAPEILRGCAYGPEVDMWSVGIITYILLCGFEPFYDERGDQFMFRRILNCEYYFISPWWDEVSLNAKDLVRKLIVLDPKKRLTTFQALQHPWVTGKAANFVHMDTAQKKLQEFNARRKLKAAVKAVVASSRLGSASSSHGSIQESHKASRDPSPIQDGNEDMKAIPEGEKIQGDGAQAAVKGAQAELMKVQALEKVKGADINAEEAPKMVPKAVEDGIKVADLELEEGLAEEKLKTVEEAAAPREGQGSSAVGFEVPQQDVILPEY

[10] = biological target: T1, Calcium/calmodulin-dependent protein kinase type IV (Homo sapiens); details: at 10 µM

Sequence of Calcium/calmodulin-dependent protein kinase type II subunit gamma (Homo sapiens) (Q13555 whole entry): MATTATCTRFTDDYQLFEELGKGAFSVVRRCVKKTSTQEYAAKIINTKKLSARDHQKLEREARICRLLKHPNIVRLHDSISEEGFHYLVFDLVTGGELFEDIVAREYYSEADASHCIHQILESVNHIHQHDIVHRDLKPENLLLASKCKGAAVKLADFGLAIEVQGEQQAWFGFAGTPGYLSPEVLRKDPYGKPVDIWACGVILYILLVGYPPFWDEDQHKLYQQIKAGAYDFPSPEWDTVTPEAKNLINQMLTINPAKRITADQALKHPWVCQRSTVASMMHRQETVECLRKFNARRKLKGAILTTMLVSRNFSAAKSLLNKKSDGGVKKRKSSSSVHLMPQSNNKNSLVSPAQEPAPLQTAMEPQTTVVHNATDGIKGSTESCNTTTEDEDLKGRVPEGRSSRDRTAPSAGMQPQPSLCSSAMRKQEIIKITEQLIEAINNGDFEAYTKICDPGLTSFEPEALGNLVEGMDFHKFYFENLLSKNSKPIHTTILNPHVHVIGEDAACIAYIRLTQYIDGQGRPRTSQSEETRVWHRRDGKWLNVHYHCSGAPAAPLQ
Sequence of Calcium/calmodulin-dependent protein kinase type 1 (Homo sapiens) (Q14012 whole entry, looked up): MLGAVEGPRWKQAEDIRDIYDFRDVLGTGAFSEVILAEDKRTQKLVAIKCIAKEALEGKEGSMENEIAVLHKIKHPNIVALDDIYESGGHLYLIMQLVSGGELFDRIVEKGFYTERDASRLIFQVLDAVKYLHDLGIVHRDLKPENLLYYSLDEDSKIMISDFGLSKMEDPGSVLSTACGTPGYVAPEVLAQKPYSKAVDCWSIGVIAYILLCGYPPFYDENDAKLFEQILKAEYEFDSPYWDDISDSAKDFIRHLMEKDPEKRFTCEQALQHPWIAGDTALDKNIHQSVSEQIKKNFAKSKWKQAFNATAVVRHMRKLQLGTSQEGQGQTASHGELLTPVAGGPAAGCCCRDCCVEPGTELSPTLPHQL
Sequence of Calcium/calmodulin-dependent protein kinase type II subunit beta (Homo sapiens) (Q13554 whole entry): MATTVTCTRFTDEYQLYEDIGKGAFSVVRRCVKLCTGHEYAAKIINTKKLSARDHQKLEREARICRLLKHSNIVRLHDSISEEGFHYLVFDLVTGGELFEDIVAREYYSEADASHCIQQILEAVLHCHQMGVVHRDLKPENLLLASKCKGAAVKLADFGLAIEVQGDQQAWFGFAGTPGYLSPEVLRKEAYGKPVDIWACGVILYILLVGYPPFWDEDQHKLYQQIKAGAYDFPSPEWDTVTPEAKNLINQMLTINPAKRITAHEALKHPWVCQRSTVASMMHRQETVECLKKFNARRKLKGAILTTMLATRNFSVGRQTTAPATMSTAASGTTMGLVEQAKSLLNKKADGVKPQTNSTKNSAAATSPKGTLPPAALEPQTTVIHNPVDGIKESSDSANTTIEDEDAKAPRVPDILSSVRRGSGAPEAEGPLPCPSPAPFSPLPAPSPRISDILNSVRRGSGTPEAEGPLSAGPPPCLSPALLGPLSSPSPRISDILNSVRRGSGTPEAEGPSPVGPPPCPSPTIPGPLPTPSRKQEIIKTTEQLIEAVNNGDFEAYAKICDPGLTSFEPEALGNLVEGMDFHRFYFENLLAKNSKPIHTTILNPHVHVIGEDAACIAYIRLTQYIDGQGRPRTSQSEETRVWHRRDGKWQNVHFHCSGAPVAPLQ
Sequence of Calcium/calmodulin-dependent protein kinase type II subunit delta (Homo sapiens) (Q13557 whole entry): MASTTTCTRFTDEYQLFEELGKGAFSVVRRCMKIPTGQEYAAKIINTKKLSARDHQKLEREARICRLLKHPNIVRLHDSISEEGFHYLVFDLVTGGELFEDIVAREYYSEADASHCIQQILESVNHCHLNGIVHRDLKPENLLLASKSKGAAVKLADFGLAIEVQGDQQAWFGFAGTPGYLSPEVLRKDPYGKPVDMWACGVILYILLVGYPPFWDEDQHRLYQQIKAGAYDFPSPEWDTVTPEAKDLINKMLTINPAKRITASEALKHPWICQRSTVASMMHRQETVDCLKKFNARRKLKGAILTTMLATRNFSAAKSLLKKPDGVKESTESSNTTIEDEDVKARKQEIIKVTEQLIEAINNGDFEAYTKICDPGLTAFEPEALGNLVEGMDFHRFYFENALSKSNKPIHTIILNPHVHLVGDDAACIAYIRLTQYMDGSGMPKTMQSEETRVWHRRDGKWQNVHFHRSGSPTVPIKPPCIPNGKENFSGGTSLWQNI

Row | Compound | residual activity [1] | residual activity [2] | residual activity [3] | residual activity [4] | residual activity [5] | residual activity [6] | residual activity [7] | residual activity [8] | residual activity [9] | residual activity [10]
1 | CO[C@H]1[C@@H](OC)C[C@H](C)[C@@H](OC)C2=CC(=O)C=C(NC(=O)/C(C)=C/C=C/[C@H](OC)[C@@H](OC(N)=O)/C(C)=C/[C@@H]1C)C2=O | 115% | 88% | 97% | 93% | 107% | 100% | 102% | 110% | 89% | 81%
2 | Nc1nc(Nc2ccc(S(N)(=O)=O)cc2)nn1C(=S)Nc1c(F)cccc1F | 66% | 17% | 5% | -1% | 2% | 0% | 0% | 0% |  | 
3 | c1ccc2c(-c3ccncc3)c[nH]c2c1 | 106% | 84% | 47% | 10% | 79% | 26% |  | 30% |  | 90%
4 | O=C1NC(=O)/C(=C\c2ccc3nccnc3c2)S1 | 109% | 80% | 65% | 18% | 91% | 34% | 76% | 28% | 109% | 84%
5 | O=C1NC(=O)c2cc(Nc3ccc(F)cc3)c(Nc3ccc(F)cc3)cc21 | 109% | 71% | 85% | 50% | 111% | 102% | 110% | 88% | 119% | 66%
6 | COc1cc2ncc(-c3ccccc3)nc2cc1OC |  |  | 100% | 82% |  | 78% |  | 80% |  | 60%
7 | Cc1cc2ncc(-c3ccccc3)nc2cc1C |  | 89% | 101% | 92% |  | 94% |  | 81% | 108% | 100%
8 | COc1ccc(S(=O)(=O)N(CCO)c2ccccc2CN(C)C/C=C/c2ccc(Cl)cc2)cc1 | 92% | 38% | 96% | 20% | 107% | 67% | 101% | 47% | 106% | 92%
9 | N#CCCc1ccc2c(c1)-c1[nH]c3ccc([N+](=O)[O-])cc3c1CC(=O)N2 |  |  | 54% | 32% | 6% | 1% | 10% | 3% |  | 
10 | Cc1cc(Nc2nc(-c3ccccc3)nc3ccccc23)n[nH]1 | 61% | 13% |  | 42% | 60% | 16% | 63% | 20% | 47% | 15%
11 | Oc1ccc(Nc2nc(-c3ccc(Cl)cc3)cs2)cc1 | 94% | 53% | 98% | 92% | 98% | 89% | 102% | 98% | 102% | 114%
12 | O=C1Nc2ccc(Br)cc2/C1=C\c1cc2c([nH]1)CCCC2 | 105% |  | 72% | 69% | 20% | 16% | 18% | 20% | 135% | 
13 | CC[n+]1c(/C=C/N(C)c2ccccc2)n(-c2ccccc2)c2ccc(-c3nc4ccccc4s3)cc21 | 107% | 26% | 93% | 38% | 113% | 99% | 109% | 78% | 124% | 95%
14 | CCN(CC)C(=O)c1ccc(Nc2nc(OCC3CCCCC3)c3nc[nH]c3n2)cc1 | 70% | 19% | 98% | 51% | 102% | 51% |  | 49% | 82% | 28%
15 | O=C1NC(=O)c2c1c1c3ccccc3[nH]c1c1[nH]c3cc(Br)ccc3c21 | 89% | 70% | 92% | 66% | 18% | 21% | 15% | 18% | 103% | 99%
16 | CC(=O)c1ccc(N2CCOCC2)cc1O | 108% | 83% | 89% | 92% | 103% | 96% | 102% | 86% | 97% | 98%
17 | Oc1c2ccccc2c2c3c(cccc13)N=N2 | 77% | 32% |  |  | 37% | 8% | 43% | 8% | 73% | 24%
18 | c1ccc(-c2n[nH]c3c2oc2ccccc23)cc1 | 115% | 136% | 87% | 36% | 81% | 25% | 79% | 22% |  | 90%
19 | CN(C)CCCn1cc(C2=C(c3c[nH]c4ccccc34)C(=O)NC2=O)c2ccccc21 | 89% | 49% | 63% | 18% | 28% | 6% | 16% | 5% | 88% | 45%

Row | Compound | residual activity [1] | residual activity [2] | residual activity [3] | residual activity [4] | residual activity [5] | residual activity [6] | residual activity [7] | residual activity [8] | residual activity [9] | residual activity [10]
20 | C[C@@H](N)[C@H]1CC[C@H](C(=O)Nc2ccncc2)CC1 | 123% | 125% |  |  | 100% | 89% | 107% | 92% | 90% | 90%
21 | Cc1cccc(-c2[nH]c(C(C)(C)C)nc2-c2ccc3c(c2)OCO3)n1 |  |  | 93% | 88% |  | 99% | 105% | 99% | 129% | 88%
22 | c1ccc(-c2n[nH]cc2-c2ccnc3ccccc23)nc1 |  | 83% | 96% | 68% | 94% | 69% | 96% | 80% | 139% | 78%
23 | Cc1nc(-c2ccccc2)c(-c2ccncc2)o1 | 104% | 89% | 97% | 86% | 97% | 83% | 104% | 81% | 108% | 112%
24 | O=c1cc(-c2cccc3c2Sc2ccccc2S3)oc(N2CCOCC2)c1 | 113% | 87% | 96% | 82% | 101% | 85% | 96% | 84% | 114% | 98%
25 | COc1cc2ncnc(Nc3ccc(NC(=O)c4ccccc4)cc3)c2cc1OC | 99% | 41% | 102% | 94% |  |  | 108% | 91% |  | 95%
26 | CC(=O)O/N=C1\C(=C2\C(=O)Nc3cc(Br)ccc32)Nc2ccccc21 | 82% | 50% | 79% | 27% | 23% | 4% | 17% | 4% | 100% | 90%
27 | Ic1cccc(CSc2nnc(-c3ccncc3)o2)c1 | 97% | 79% | 75% | 55% | 85% | 74% | 73% | 65% | 106% | 100%
28 | COc1ccc(C(=O)Nc2sc3c(c2C(N)=O)CCCC3)cc1OC | 102% | 75% | 83% | 73% | 86% | 66% | 86% | 66% | 107% | 85%
29 | O=C(Nc1cccc(Nc2nccc(Nc3cccc(C(F)(F)F)c3)n2)c1)C1CC1 | 86% | 31% | 100% | 38% | 76% | 12% | 66% | 19% | 84% | 62%
30 | O=[N+]([O-])c1ccc(-c2nc(-c3ccc(F)cc3)c(-c3ccncc3)[nH]2)cc1 | 113% | 81% | 102% | 92% |  |  | 113% | 99% | 101% | 92%
31 | CO[C@@H]1[C@H](N(C)C(=O)c2ccccc2)C[C@H]2O[C@]1(C)n1c3ccccc3c3c4c(c5c6ccccc6n2c5c31)C(=O)NC4 | 84% | 29% | 18% | 4% | 10% | -1% | 5% | 1% | 98% | 50%
32 | COc1cccc(-c2cc(=O)c3ccccc3o2)c1N | 97% | 82% | 92% | 87% | 98% | 98% | 101% | 99% | 108% | 108%
33 | CC#CC(=O)Nc1cc2c(Nc3ccc(F)c(Cl)c3)ncnc2cn1 | 98% | 80% | 91% | 84% | 108% | 93% | 107% | 97% | 121% | 87%
34 | N#CC(C#N)=C(N)/C(C#N)=C/c1ccc(O)cc1 |  |  | 96% | 90% | 116% | 95% |  |  |  | 
35 | O=C1Nc2cc(Br)ccc2/C1=C1/Nc2ccccc2/C1=N\O | 59% | 12% | 15% | 8% | 3% | 2% | 1% | 2% | 59% | 73%
36 | Cc1cncc2cccc(S(=O)(=O)N3CCCN(C(=O)CN)C[C@H]3C)c12 | 97% | 63% | 76% | 49% | 95% | 64% | 98% | 60% | 91% | 22%
37 | COc1ccc(CNc2nc(N(CCO)CCO)nc3c2ncn3C(C)C)cc1 | 85% | 55% | 89% | 55% | 99% | 63% | 92% | 54% | 113% | 78%
